The text below walks through data of the supplement of paper PMC10600219.

In all, about 2,800 compounds were measured (“cell viability relative to vehicle”: median about 1.1, lowest 2% from about 0.19 on). Shown is part of a subset that was picked to be rich in the lowest values.

The subject of this assay is NCI-H2228 parental. In words: cell viability relative to vehicle (fraction of vehicle); NCI-H2228 is an ALK-positive lung cancer line and DTP means drug-tolerant persister; higher = less growth inhibition. To be noted: 100 nM; treatment time 6 days. The procedure, abridged: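 Parental NCI-H2228 cells and drug-tolerant persister cells (made with 1000 nM of a targeted drug for 13 days) were seeded in 384-well plates. The next day, the 3114-agent TargetMol anti-cancer compound library was added at 100 nM, with DMSO as vehicle. After 6 days, ATP was read with the CellTiter-Glo 3D Cell Viability Assay. Each value is cell viability relative to vehicle-treated cells.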
Regarding `C[C@H]1O[C@@H](O[C@H]2CC[C@@]3(C)[C@@H](CC[C@]4(C)[C@@H]3C=C[C@]35OC[C@@]6(CCC(C)(C)C[C@H]63)[C@@H](O)C[C@]54C)[C@]2(C)CO)[C@H](O)[C@@H](O[C@@H]2O[C@H](CO)[C@@H](O)[C@H](O)[C@H]2O)[C@H]1O` [Saikosaponin A], the cell viability is 1.11.

In the case of `C/C1=C/CC[C@H](C)C(=O)C[C@@H](C(C)C)C(=O)C1` [Curdione], the cell viability came out at 1.07.

`O=C1c2c(O)ccc(O)c2C(=O)c2c(NCCNCCO)ccc(NCCNCCO)c21` [Mitoxantrone]: the cell viability was 0.132.

`NCCNc1ccc(NCCN)c2c1C(=O)c1ccncc1C2=O` [Pixantrone dimaleate]: the cell viability was 0.405.

On to `O=C1c2cccc(O)c2C(=O)c2c(O)cccc21` [Antrapurol], for which the cell viability stood at 1.06.

For `COc1ccc(S(=O)(=O)N[C@@H](CNc2nc(C)nc(N3CCC(c4ccc5c(n4)NCCC5)CC3)c2C)C(=O)O)cc1`, the cell viability was found to be 0.705.

For `COc1ccc2c(c1)C(c1ccc(F)cc1)=C(CN1CCCC1)CO2`, the cell viability worked out at 1.1.

In the case of `COc1cc2ncnc(Nc3ccc(O)cc3)c2cc1OC`, the cell viability amounted to 1.02.

For the compound `CO[C@H]1C(=O)[C@]2(C)[C@@H](OC)C[C@H]3OC[C@@]3(OC(C)=O)[C@H]2[C@H](OC(=O)c2ccccc2)[C@]2(O)C[C@H](OC(=O)[C@H](O)[C@@H](NC(=O)OC(C)(C)C)c3ccccc3)C(C)=C1C2(C)C` [Cabazitaxel], the cell viability turned out to be 0.2.

For `CC(=O)O[C@@]12CO[C@@H]1C[C@H](O)[C@@]1(C)C(=O)[C@H](O)C3=C(C)[C@@H](OC(=O)[C@H](O)[C@@H](NC(=O)OC(C)(C)C)c4ccccc4)C[C@@](O)([C@@H](OC(=O)c4ccccc4)[C@H]21)C3(C)C` [Docetaxel], the cell viability was 0.118.

Take `CC(=O)O[C@H]1C(=O)[C@@]2(C)[C@H]([C@H](OC(=O)c3ccccc3)[C@]3(O)C[C@H](OC(=O)[C@H](O)[C@@H](NC(=O)c4ccccc4)c4ccccc4)C(C)=C1C3(C)C)[C@]1(OC(C)=O)CO[C@@H]1C[C@@H]2O` [Paclitaxel]: the cell viability is 0.128.

`CC(=O)O[C@@]12CO[C@@H]1C[C@H](O)[C@@]1(C)C(=O)[C@H](O)C3=C(C)[C@@H](OC(=O)[C@H](O)[C@@H](NC(=O)OC(C)(C)C)c4ccccc4)C[C@@](O)([C@@H](OC(=O)c4ccccc4)[C@H]21)C3(C)C` [Docetaxel trihydrate]: the cell viability worked out at 0.154.

Regarding `CC(C)NCC(O)COc1ccc(COCCOC(C)C)cc1` (racemic) [(±)-Bisoprolol hemifumarate], the cell viability was determined as 1.14.

As for `CC(C)(O)[C@H]1CC[C@H](Nc2ccc3ncc(-c4cccc(C(F)(F)F)c4)n3n2)CC1`, the cell viability came to 0.928.

`COc1cc2c(c(OC)c1OC)-c1c(cc(OC)c(OC)c1OC)CC(C)C(C)C2` (configuration not stated) [Schizandrin A]: the cell viability is 1.11.

For `CC(C)c1c(-c2ccccc2)nc2c(C#N)c[nH]n2c1=O`, the cell viability was found to be 1.1.

Take `COC(=O)C[C@](O)(CCCC(C)(C)O)C(=O)O[C@@H]1C(OC)=C[C@]23CCCN2CCc2cc4c(cc2[C@H]13)OCO4` [Homoharringtonine]: the cell viability worked out at 0.162.

As for `COc1c2c(cc3oc(CO[C@@H]4O[C@H](CO)[C@@H](O)[C@H](O)[C@H]4O)cc(=O)c13)O[C@H](C(C)(C)O)C2` [Cimifugin beta-D-glucopyranoside], the cell viability came to 1.09.

Regarding `C=C[C@H]1[C@H](O[C@@H]2O[C@H](CO)[C@@H](O)[C@H](O)[C@H]2O)OC=C2C(=O)OCC[C@]21O` [Swertiamarin], the cell viability came to 1.11.

For the compound `CCCCCCCCCCCCCCCC(=O)O` [Palmitic acid], the cell viability is 1.02.

As to `O=C1O[C@H]2[C@@H]3OC(=O)c4cc(O)c(O)c(O)c4-c4c(cc(O)c(O)c4O)C(=O)OC[C@H]2O[C@@H](OC(=O)c2cc(O)c(O)c(O)c2)[C@@H]3OC(=O)c2cc(O)c(O)c3c2[C@@H]2C1=CC(=O)[C@](O)(O3)C2(O)O` [Geraniin], the cell viability turned out to be 0.981.

Take `COc1cc(N2CCC(N3CCN(C)CC3)CC2)ccc1Nc1ncc(Cl)c(-c2c[nH]c3ccccc23)n1`: the cell viability turned out to be 0.358.

As for `COc1cc(C(C)C)c(Oc2cnc(N)nc2N)cc1I`, the cell viability is 1.16.

Take `C/C(=C\c1csc(C)n1)[C@@H]1C[C@@H]2O[C@]2(C)CCC[C@H](C)[C@H](O)[C@@H](C)C(=O)C(C)(C)[C@@H](O)CC(=O)N1` [Ixabepilone]: the cell viability was 0.119.

For `C[C@H](CCC(=O)NCC(=O)O)[C@H]1CC[C@H]2[C@@H]3[C@H](O)C[C@@H]4C[C@H](O)CC[C@]4(C)[C@H]3CC[C@]12C` [Glycochenodeoxycholic Acid], the cell viability was determined as 1.02.

With `CC(=O)OC(C)C(C)C(=O)OCC12C3CC(C)(C)[C@H](O[C@@H]1C[C@]1(C)C3=CCC3C4(C)CCC(O[C@@H]5O[C@H](C(=O)O)[C@@H](O[C@H]6O[C@H](CO)[C@@H](O)[C@H](O)[C@H]6O)[C@H](O)[C@H]5O[C@@H]5OC[C@@H](O)[C@H](O)[C@H]5O)[C@](C)(CO)C4CCC31C)C2O` (some centres not stated) [Sodium Aescinate], the cell viability was found to be 1.1.

In the case of `O=S(=O)(CCC(F)=C(F)F)c1ncc(Cl)s1` [Fluensulfone], the cell viability stood at 1.07.
